# Where “and” joins values, the source holds several entries; their conditions need not be identical. Equal entries are not always repeated. More than one record can exist for a structure, and the calls need not agree. Calls of active or inactive are those of the source. The calls were made as follows: active = hit-call score of the fitted dose curve at least 0.9, where 1 is the maximum; inactive = score below 0.9.
# What was measured:
# [1] = ATG_GLI_CIS: Attagene CIS-FACTORIAL HepG2 Assay for human Zinc Finger Protein GLI1 (AID 2282945); conditions: HepG2, Attagene cis-factorial reporter mRNA, GLI element; actives raise or lower the signal
# Method in brief: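 Bidirectional curve fits relative to DMSO, using reporter mRNA levels from RT-PCR plus capillary electrophoresis. Cells were HepG2 transiently carrying cis-regulated reporter constructs, harvested 24 h after dosing.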
# [2] = biological target: Bile acid receptor (Homo sapiens) (UniProt Q96RI1); assay: ATG_IR1_CIS: Attagene CIS-FACTORIAL HepG2 Assay for human Nuclear Receptor Subfamily 1 Group H Member 4 (NR1H4), IR1 submotif (AID 2282946); conditions: IR1 reporter transcription, actives raise or lower the signal
# Method in brief: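 Cells (human HepG2) carry transiently transfected cis-promoter reporter transcription units. Compounds are incubated 24 h, total RNA is reverse-transcribed and amplified, and labelled fragments are resolved by capillary electrophoresis. Curves use DMSO as baseline.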
# [3] = ATG_ISRE_CIS: Attagene CIS-FACTORIAL HepG2 Assay for human Interferon Regulatory Factor 1 (IRF1) binding to an Interferon-Stimulated Response Element (ISRE) (AID 2282948); conditions: HepG2 ISRE cis-reporter (Attagene), mRNA transcription readout; actives raise or lower the signal
# Method in brief: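 Transfected HepG2 (multiple reporter transcription units, cis elements) dosed 24 h. RNA → oligo(dT) RT → PCR → 6-FAM primer extension → HpaI → CE. DMSO = negative control/baseline.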
# [4] = ATG_M_32_CIS: Attagene CIS-FACTORIAL HepG2 Assay for M32 Transcription Factor (Internal Marker) (AID 2282949); conditions: HepG2 Attagene cis-factorial M32 reporter, mRNA; actives raise or lower the signal;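 also: background control marker of the multiplexed CIS panel rather than a real target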
# Method in brief: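 Fluorescent capillary electrophoresis peaks of HpaI-digested, FAM-labelled RT-PCR reporter products give the signal. Source: transiently transfected human liver HepG2 cells, 24 h after chemical dosing; bidirectional fitting against DMSO.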
# [5] = ATG_M_06_CIS: Attagene CIS-FACTORIAL HepG2 Assay for M06 Transcription Factor (Internal Marker) (AID 2282950); conditions: HepG2 Attagene CIS-FACTORIAL M06 internal marker reporter; actives raise or lower the signal
# Method in brief: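 Steps: transfect HepG2 with multiplexed cis-element reporter constructs; dose chemical 24 h; extract RNA with DNase treatment; reverse-transcribe, PCR-amplify, 6-FAM label, HpaI digest; separate fragments by capillary electrophoresis. Activity fitted both directions versus DMSO.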
# [6] = biological target: Hypoxia-inducible factor 1-alpha (Homo sapiens) (UniProt Q16665); assay: ATG_HIF1a_CIS: Attagene CIS-FACTORIAL HepG2 Assay for human Hypoxia Inducible Factor 1 (HIF1A) (AID 2282951); conditions: HepG2 Attagene cis-factorial HIF1a reporter transcription; actives raise or lower the signal
# Method in brief: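 Cis-element reporter constructs were transiently transfected into HepG2 cells, which were treated for 24 h; reporter RNA was reverse-transcribed, amplified, labelled and resolved by capillary electrophoresis.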
# [7] = biological target: Hepatocyte nuclear factor 6 (Homo sapiens) (UniProt Q9UBC0); assay: ATG_HNF6_CIS: Attagene CIS-FACTORIAL HepG2 Assay for human Hepatocyte Nuclear Factor 6 (HNF6) (AID 2282952); conditions: HepG2 Attagene cis-factorial HNF6 reporter transcription; actives raise or lower the signal
# Method in brief: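 Cells are HepG2 carrying transiently transfected cis-promoter reporter units. Treatment lasts 24 h, after which reporter transcripts are reverse-transcribed, amplified, FAM-labelled and sized by capillary electrophoresis. DMSO serves as baseline.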
# [8] = ATG_MRE_CIS: Attagene CIS-FACTORIAL HepG2 Assay for human Metal Responsive Element (MRE) (AID 2282954); conditions: HepG2 MRE cis-reporter transcription, Attagene multiplex; actives raise or lower the signal
# Method in brief: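 Transient MRTU transfection of HepG2 (FuGene 6); 24 h dosing; total RNA → oligo(dT) RT, PCR, 6-FAM primer extension, HpaI cut, CE. Bidirectional fit vs DMSO.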
# [9] = ATG_GRE_CIS: Attagene CIS-FACTORIAL HepG2 Assay for human Glucocorticoid Response Elements (GRE) (AID 2282947); conditions: HepG2 GRE cis-reporter, Attagene multiplex mRNA; actives raise or lower the signal
# Method in brief: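 Transient MRTU transfection of human HepG2 liver cells; cis-regulated reporters report endogenous factors. 24 h dosing → RNA isolation → RT-PCR → 6-FAM primer extension → HpaI cut → CE fragment analysis. Bidirectional fit, DMSO negative control.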
# [10] = biological target: Heat shock factor protein 1 (Homo sapiens) (UniProt Q00613); assay: ATG_HSE_CIS: Attagene CIS-FACTORIAL HepG2 Assay for human Heat Shock Transcription Factor 1 (HSE) (AID 2282953); conditions: HepG2 HSE cis-reporter, Attagene RNA transcription; actives raise or lower the signal
# Method in brief: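 Cells were transfected with cis-element-driven reporter constructs, dosed for 24 h, then total RNA was reverse-transcribed and reporter cDNA amplified, FAM-labelled and digested with HpaI. Fragments were resolved by capillary electrophoresis; gain or loss was fitted against DMSO.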
# Chain of Hypoxia-inducible factor 1-alpha (Homo sapiens) (Q16665 whole entry, looked up): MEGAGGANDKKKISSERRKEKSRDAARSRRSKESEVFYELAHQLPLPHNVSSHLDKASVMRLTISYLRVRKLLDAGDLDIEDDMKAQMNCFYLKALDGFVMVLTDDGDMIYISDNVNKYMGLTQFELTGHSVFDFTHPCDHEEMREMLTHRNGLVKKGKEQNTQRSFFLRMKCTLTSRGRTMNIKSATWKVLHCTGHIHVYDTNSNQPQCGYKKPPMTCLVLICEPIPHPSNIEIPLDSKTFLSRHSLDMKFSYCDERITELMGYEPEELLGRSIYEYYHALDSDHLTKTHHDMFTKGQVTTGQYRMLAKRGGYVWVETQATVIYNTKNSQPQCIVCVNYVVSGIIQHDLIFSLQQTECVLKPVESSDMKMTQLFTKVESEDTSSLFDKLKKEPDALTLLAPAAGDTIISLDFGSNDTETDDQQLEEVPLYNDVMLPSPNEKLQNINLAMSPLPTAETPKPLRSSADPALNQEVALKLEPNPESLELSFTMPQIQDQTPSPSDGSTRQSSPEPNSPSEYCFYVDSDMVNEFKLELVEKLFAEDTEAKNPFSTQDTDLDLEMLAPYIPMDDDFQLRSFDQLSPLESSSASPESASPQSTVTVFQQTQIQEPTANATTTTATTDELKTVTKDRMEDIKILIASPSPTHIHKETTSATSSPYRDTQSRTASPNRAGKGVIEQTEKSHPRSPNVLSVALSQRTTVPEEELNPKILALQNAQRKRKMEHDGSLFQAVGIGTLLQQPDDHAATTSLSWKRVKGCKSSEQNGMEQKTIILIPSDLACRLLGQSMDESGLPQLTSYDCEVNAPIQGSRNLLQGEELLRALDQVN
# Chain of Hepatocyte nuclear factor 6 (Homo sapiens) (Q9UBC0 whole entry, looked up): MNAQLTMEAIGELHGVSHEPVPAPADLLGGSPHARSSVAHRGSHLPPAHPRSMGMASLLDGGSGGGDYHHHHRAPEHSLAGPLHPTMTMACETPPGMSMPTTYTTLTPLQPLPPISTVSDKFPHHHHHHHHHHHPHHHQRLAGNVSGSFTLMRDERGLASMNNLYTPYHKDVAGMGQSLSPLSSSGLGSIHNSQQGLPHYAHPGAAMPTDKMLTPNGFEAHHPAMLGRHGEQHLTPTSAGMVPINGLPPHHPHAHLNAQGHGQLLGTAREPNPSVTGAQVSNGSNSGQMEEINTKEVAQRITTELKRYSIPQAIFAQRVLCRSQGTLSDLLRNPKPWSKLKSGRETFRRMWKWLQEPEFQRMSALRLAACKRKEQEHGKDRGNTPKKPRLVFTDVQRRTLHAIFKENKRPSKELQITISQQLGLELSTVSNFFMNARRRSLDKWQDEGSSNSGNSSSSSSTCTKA
# Chain of Bile acid receptor (Homo sapiens) (Q96RI1 whole entry, looked up, the tested form may be a part): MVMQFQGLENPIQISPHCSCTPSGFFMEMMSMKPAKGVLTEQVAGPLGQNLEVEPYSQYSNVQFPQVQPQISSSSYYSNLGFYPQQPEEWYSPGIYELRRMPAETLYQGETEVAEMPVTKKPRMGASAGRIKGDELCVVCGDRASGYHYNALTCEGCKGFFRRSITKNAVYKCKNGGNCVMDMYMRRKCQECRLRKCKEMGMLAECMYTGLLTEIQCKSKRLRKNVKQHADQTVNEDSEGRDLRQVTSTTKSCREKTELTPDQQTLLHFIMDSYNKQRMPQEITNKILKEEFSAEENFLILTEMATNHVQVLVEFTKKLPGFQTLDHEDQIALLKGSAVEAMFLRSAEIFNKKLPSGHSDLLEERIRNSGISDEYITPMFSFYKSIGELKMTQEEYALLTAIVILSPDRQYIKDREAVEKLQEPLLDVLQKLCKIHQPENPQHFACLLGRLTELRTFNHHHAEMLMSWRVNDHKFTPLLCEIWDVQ
# Chain of Heat shock factor protein 1 (Homo sapiens) (Q00613 whole entry, looked up, the tested form may be a part): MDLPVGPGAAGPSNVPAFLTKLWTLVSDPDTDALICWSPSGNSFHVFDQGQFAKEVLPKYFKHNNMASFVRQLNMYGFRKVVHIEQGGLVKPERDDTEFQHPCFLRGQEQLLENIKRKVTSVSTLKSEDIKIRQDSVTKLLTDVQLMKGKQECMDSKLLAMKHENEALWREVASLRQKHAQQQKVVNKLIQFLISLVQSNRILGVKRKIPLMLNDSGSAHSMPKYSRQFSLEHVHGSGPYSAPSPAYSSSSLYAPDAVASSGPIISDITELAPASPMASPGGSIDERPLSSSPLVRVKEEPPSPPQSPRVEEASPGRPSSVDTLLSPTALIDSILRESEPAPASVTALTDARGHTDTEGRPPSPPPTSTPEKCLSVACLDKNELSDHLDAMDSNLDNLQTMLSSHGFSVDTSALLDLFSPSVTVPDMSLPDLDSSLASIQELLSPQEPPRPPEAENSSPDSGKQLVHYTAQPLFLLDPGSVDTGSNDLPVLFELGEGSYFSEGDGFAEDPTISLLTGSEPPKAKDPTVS
Compound,outcome [1],AC50 [2],outcome [2],outcome [3],outcome [4],outcome [5],AC50 [6],outcome [6],outcome [7],outcome [8],AC50 [1],AC50 [9],outcome [9],AC50 [4],AC50 [8],outcome [10],AC50 [3],AC50 [7]
c1ccc2cc3c(ccc4ccccc43)cc2c1,inactive,621 nM (active) and 25.4 µM (active) and 1.92 µM (active),inactive,inactive,inactive,inactive,3.05 µM (active) and 2.3 µM (active),inactive,inactive,inactive,–,–,–,–,–,–,–,–
O=C(O)Cc1cc(I)c(Oc2cc(I)c(O)c(I)c2)c(I)c1,inactive,–,–,inactive,inactive,inactive,–,inactive,inactive,–,67 µM (active),17.2 µM (active),inactive,108 µM (active),32.7 µM (active) and 54.7 µM (active),–,–,–
CCCCCCCCCCCCc1ccccc1S(=O)(=O)O,inactive,–,inactive,inactive,inactive,inactive,–,inactive,inactive,inactive,–,–,inactive,–,–,inactive,–,–
O=C(/C=C/c1ccc(O)cc1)CC(=O)/C=C/c1ccc(O)cc1,inactive,29 µM (active),–,–,inactive,inactive,–,inactive,inactive,–,–,–,inactive,–,10.8 µM (active),–,8.84 µM (active),–
O=C(O)c1ccccc1C(c1ccc(O)cc1)c1ccc(O)cc1,inactive,–,–,inactive,inactive,inactive,–,inactive,inactive,inactive,–,–,inactive,–,–,inactive,–,–
CC(O)C(=O)O (stereo unspecified),inactive,–,inactive,inactive,inactive,inactive,–,inactive,inactive,inactive,–,–,–,–,–,inactive,–,–
ClC1=C(Cl)C(Cl)(Cl)C(Cl)=C1Cl,–,–,–,–,inactive,inactive,–,inactive,inactive,–,11.1 µM (active) and 6.27 µM (active),–,inactive,–,20.2 µM (active) and 6.9 µM (active),–,14.6 µM (active) and 11.1 µM (active),8.06 µM (active)
COCC(C)O (stereo unspecified),inactive,–,–,inactive,inactive,inactive,–,inactive,inactive,inactive,–,–,inactive,–,–,–,–,–
CN1CCC[C@H]1c1cccnc1,inactive,–,–,inactive,inactive,inactive,–,–,inactive,inactive,–,–,–,–,–,–,–,–
CC(C)(C)c1cccc(C(C)(C)C)c1O,inactive,–,inactive,–,inactive,inactive,173 µM (active),–,inactive,–,–,–,inactive,–,158 µM (active),–,162 µM (active),–
CCc1nn(C2CCCCC2)c2cc(C3(C#N)CCC(C(=O)O)CC3)ccc12 (stereo unspecified),inactive,–,inactive,–,inactive,inactive,100 µM (active),–,inactive,–,–,–,inactive,–,100 µM (active),–,67.2 µM (active),–
N#C[C@@H]1CC(F)(F)CN1C(=O)CNC1CC2CCC(C1)N2c1ncccn1 (stereo partly specified),inactive,–,inactive,inactive,inactive,inactive,–,inactive,inactive,inactive,–,–,inactive,–,–,–,–,–
CC(=O)NC1(c2cccc(F)c2)CCN(CC[C@@]2(c3ccc(Cl)c(Cl)c3)CN(c3ccccc3)C(=O)CO2)CC1,–,–,inactive,inactive,inactive,inactive,8.61 µM (active),–,inactive,–,50.7 µM (active),–,inactive,–,45.5 µM (active),–,–,–
CC[C@H](C)[C@@H](C(=O)O)n1sc2ccccc2c1=O,inactive,–,inactive,inactive,inactive,inactive,–,inactive,inactive,inactive,–,–,inactive,–,–,–,–,–
CCCOc1sc(C(=O)N2CCC(c3cc(CN)ccc3F)CC2)c(C)c1Br,inactive,1.12 µM (active),–,inactive,inactive,inactive,3.7 µM (active),–,inactive,inactive,–,–,inactive,–,–,–,–,–
CC(C)CCCCCCOC(=O)CCCCC(=O)OCCCCCCC(C)C,inactive,–,inactive,inactive,inactive,inactive,–,inactive,inactive,inactive,–,–,inactive,–,–,–,–,–
CCCCC(CC)COC(=O)CCCCC(=O)OCC(CC)CCCC (stereo unspecified),inactive,–,inactive,inactive,inactive,inactive,–,inactive,inactive,inactive,–,–,inactive,–,–,–,–,–
CCCCCCCCCCCCN1CCCC1=O,inactive,–,inactive,inactive,inactive,inactive,–,inactive,inactive,inactive,–,–,inactive,–,–,–,–,–
Oc1cccc(O)c1,inactive,–,inactive,inactive,inactive,inactive,–,inactive,inactive,inactive,–,–,inactive,–,–,–,–,–

# Source: PubChem BioAssay (EPA / NIEHS)
